{"source": "PubChem BioAssay AID651955", "about": "(The Scripps Research Institute Molecular Screening Center, 2012)", "note": "The campaign covered roughly 2,400 compounds. About 40 (2%) were called active. Only a sample is shown. A number with no mark means an inactive call. Rule as the data show it: active = activation above about 37%; inactive = the rest."}
{"molecular_target": "Trace amine-associated receptor 1 (Homo sapiens) (UniProt Q96RJ0)", "sequence (Q96RJ0 whole entry, looked up)": "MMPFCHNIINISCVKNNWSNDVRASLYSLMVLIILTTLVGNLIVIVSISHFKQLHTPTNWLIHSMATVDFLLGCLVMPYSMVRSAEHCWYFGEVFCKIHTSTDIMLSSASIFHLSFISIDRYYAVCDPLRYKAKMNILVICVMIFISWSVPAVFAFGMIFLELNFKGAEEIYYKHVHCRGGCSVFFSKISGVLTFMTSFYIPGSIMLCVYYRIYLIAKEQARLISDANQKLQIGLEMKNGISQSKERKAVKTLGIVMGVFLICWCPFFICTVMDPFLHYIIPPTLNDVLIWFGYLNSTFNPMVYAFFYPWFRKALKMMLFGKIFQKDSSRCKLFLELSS", "assay": "TAAR1 activation by candidate antagonists – cell-based, fluorescence, counter-screen for TAAR1 antagonist project (AID 651955);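 also: CHO cells stably expressing TAAR1 with calcium dye readout; 0% = DMSO vehicle and 100% = full agonist response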", "details": "hTAAR1 cell line, agonist mode, at 3 µM, stronger effect = higher value"}
{"smiles": "O=C(NCc1ccc2c(c1)OCO2)c1c(-c2ccsc2)sc2ccccc12", "activation": "-1.93%"}
{"smiles": "CC(=O)c1ccccc1OCc1ccc(C(=O)c2ccccc2)cc1", "activation": "6.46%"}
{"smiles": "COc1ccc(S(=O)(=O)N2CCCC(C(=O)Nc3ccc(NC(=O)c4ccccn4)cc3)C2)cc1", "note": "(configuration not stated)", "activation": "11%"}
{"smiles": "O=C(COC(=O)c1ccccc1SCC(=O)N1CCCC1)Nc1ccccc1OC(F)F", "activation": "7.54%"}
{"smiles": "Cc1cc(Br)ccc1NC(=O)c1cnc(N2CCN(c3ccccn3)CC2)c2ccccc12", "activation": "5.88%"}
{"smiles": "O=C(N/N=C/c1ccc(OC(=O)c2ccccc2Cl)cc1)c1ccc(O)cc1", "activation": "13.1%"}
{"smiles": "COc1ccc(CN(C)C(=O)c2cc(-c3ccc(C)cc3C)nc3ccccc23)c(OC)c1OC", "activation": "12.2%"}
{"smiles": "O=S1(=O)c2c(cccc2N2CCCCC2)O[C@H](COCc2ccccc2)CN1C1CC1", "activation": "0.58%"}
{"smiles": "O=C(CN1CCCSc2ccccc21)N1CCN(S(=O)(=O)c2cccc(F)c2)CC1", "activation": "6.06%"}
{"smiles": "CSc1ncnc2c1ncn2CC(=O)C1CCC2C3CCC4=CC(=O)CCC4(C)C3CCC12C", "note": "(configuration not stated)", "activation": "15.2%"}
{"smiles": "Cc1onc(-c2c(F)cccc2Cl)c1C(=O)Nc1cccc(S(=O)(=O)N2CCCCC2)c1", "activation": "7.98%"}
{"smiles": "CC(=O)n1cc([C@H]2C=C(C(=O)N3CCOCC3)O[C@@H](OCc3ccc(CO)cc3)C2)c2ccccc21", "activation": "9.37%"}
{"smiles": "O=C(NCCN1CCOCC1)c1ccc(/C=C2\\Sc3ccccc3N(Cc3ccc(F)cc3)C2=O)cc1", "activation": "12.4%"}
{"smiles": "CCN1CCc2c(C#N)c(NCc3ccccc3)nc(NCCO)c2C1", "activation": "8.1%"}
{"smiles": "O=C(NCCN1C(=O)S/C(=C\\c2cccnc2)C1=O)c1ccc(S(=O)(=O)N2CCCC2)cc1", "activation": "6.63%"}
{"smiles": "CCN=C1SC(CC(=O)Nc2ccc(C)cc2)C(=O)N1CC", "note": "(configuration not stated)", "activation": "12.6%"}
{"smiles": "Cc1ccc2cccc(OCCCOc3ccccc3CO)c2n1", "activation": "11.3%"}
{"smiles": "CCOc1cc(/C=N/NC(=O)c2cc(-c3ccccc3)nc3ccccc23)ccc1O", "activation": "15.8%"}
{"smiles": "Cc1cc(C(C)(C)C)oc1C(=O)N(CC(=O)NC1CCCC1)Cc1ccc(Cl)cc1", "activation": "34.2%"}
{"smiles": "CCC(=O)Oc1cccc(C(=O)Nc2ccc(-c3nnc(-c4ccco4)o3)cc2)c1", "activation": "3.83%"}
{"smiles": "COc1ccc(C(=O)Oc2ccc(-c3nnco3)cc2)cc1S(=O)(=O)N1CCOCC1", "activation": "11%"}
{"smiles": "COc1cc(/C=C2/C(=O)ON=C2C)ccc1OCc1ccccc1F", "activation": "18.6%"}
{"smiles": "COc1ccc(CCNC(=O)c2ccc(CS(=O)(=O)c3ccc(Br)cc3)o2)cc1OC", "activation": "12.3%"}
{"smiles": "O=S(=O)(c1cccs1)N1CCCc2nc(-c3ccc(Br)cc3)ccc21", "activation": "0.43%"}
{"smiles": "Cn1c2ccccc2c(=O)c2c(=O)n(Cc3ccco3)c(COc3ccccc3)nc21", "activation": "39.4% (active)"}
{"smiles": "O=C(COC(=O)CCCSc1nc2ccccc2[nH]1)Nc1ccc(Oc2ccccc2)cc1", "activation": "9.65%"}
{"smiles": "O=C1c2ccccc2C(=O)N1CCC#Cc1ccc2cc(C3(O)CCCCC3)oc(=O)c2c1", "activation": "10.5%"}
{"smiles": "COC(=O)Cc1nnn2c1[C@H](C)[C@H](c1ccccc1[N+](=O)[O-])OCC2", "activation": "1.8%"}
{"smiles": "COc1ccc(-c2cc(C(=O)N(C)Cc3ccccc3)c3ccccc3n2)cc1", "activation": "1.41%"}
{"smiles": "COc1ccc(CCNC2=C(Cl)C(=O)N(Cc3ccccc3)C2=O)cc1OC", "activation": "7.18%"}
{"smiles": "O=C(Oc1ccc(-c2nnco2)cc1)c1ccc(F)c(S(=O)(=O)N2CCOCC2)c1", "activation": "14.6%"}
{"smiles": "COc1cc2ccccc2cc1C(=O)Nc1ccc(NC(=O)c2cccs2)cc1", "activation": "7.6%"}
{"smiles": "CSc1nc(-c2ccccc2)nc(C(Cl)Cl)n1", "activation": "2.73%"}
{"smiles": "COc1ccc(CCNC(=O)C(=O)NCC2OCCN2S(=O)(=O)c2ccc(OC)c(C)c2)cc1", "note": "(configuration not stated)", "activation": "5.42%"}
{"smiles": "Cc1ccc(-n2c(C)cc(/C=N\\NC(=O)CC(=O)NC(C)C)c2C)cc1", "activation": "16.1%"}
{"smiles": "C=CCn1c(SCc2cccc(F)c2)nc2cc(C(=O)N3CCC(C(N)=O)CC3)ccc2c1=O", "activation": "9%"}
{"smiles": "Cn1c(C(=O)NCCc2ccsc2)cc2c(=O)n(C)c3ccccc3c21", "activation": "4.37%"}
{"smiles": "COc1ccc2[nH]c(=O)c(CN(Cc3cccnc3)S(=O)(=O)c3ccccc3F)cc2c1", "activation": "12.6%"}
{"smiles": "COc1ccc(NC(=O)c2cc(-c3ccc(C)o3)nc3ccccc23)cc1", "activation": "6.61%"}
{"smiles": "CC/C(=N/Nc1ccccc1)c1cnnc(SC)n1", "activation": "-4.06%"}
{"smiles": "O=C(Nc1ccc(-c2nnc(-c3ccccc3)o2)cc1)c1ccc(Br)o1", "activation": "-1.1%"}
{"smiles": "C/C(=N\\Nc1ncc(Cl)cc1Cl)c1ccc(S(=O)(=O)NCc2ccco2)cc1", "activation": "-4.54%"}
{"smiles": "CN(c1ccccc1)S(=O)(=O)c1cc(C(=O)Nc2nc3ccccc3[nH]2)ccc1Cl", "activation": "4.12%"}
{"smiles": "Cc1ccc(SCc2c(C(=O)N/N=C/c3cccnc3)nnn2-c2nonc2N)cc1", "activation": "17.1%"}
{"smiles": "COc1cc(SC#N)ccc1N=Cc1c(C)[nH]n(-c2ccc(C)cc2)c1=O", "activation": "1.06%"}
{"smiles": "CCCCNc1c(-c2cccc(Sc3ccc(OC)cc3)c2)nc2ccccn12", "activation": "6.5%"}
{"smiles": "COc1ccc(/C=C/C(=O)Nc2ccc(C34CC5CC(CC(O)(C5)C3)C4)cc2)cc1OC", "activation": "11.1%"}
{"smiles": "COc1ccc(C(=O)Nc2ccccc2C(=O)N/N=C/c2ccc(O)c(OC)c2)cc1", "activation": "8.37%"}
{"smiles": "Oc1ccccc1N1CCN(c2ncnc3sc(-c4ccccc4)cc23)CC1", "activation": "2.9%"}
{"smiles": "COc1ccc(-c2cc(C(=O)N(C)Cc3ccc(OC)c(OC)c3OC)c3ccccc3n2)cc1OC", "activation": "8.62%"}
{"smiles": "COc1ccc(-c2cc(C(=O)N(C)CC(=O)Nc3ccccc3Cl)c3ccccc3n2)cc1OC", "activation": "6.79%"}
{"smiles": "O=C(CCc1ccccc1)Nc1cccc(-c2nnc(-c3ccco3)o2)c1", "activation": "7.95%"}
{"smiles": "Cc1ccccc1NC(=O)Cc1nc(COC(=O)C(C)(C)Oc2ccc(Cl)cc2)cs1", "activation": "10.5%"}
{"smiles": "Cc1ccccc1OCC(=O)Nc1ccc(N2CCN(C(=O)C(C)C)CC2)c(Cl)c1", "activation": "10.6%"}
{"smiles": "Cc1cccc(NC(=O)c2nc[nH]c2C(=O)NCC(=O)OCc2ccccc2)c1", "activation": "3.94%"}
{"smiles": "CCNS(=O)(=O)c1ccc(CCC(=O)N2CCN(c3cc(Cl)ccc3C)CC2)cc1", "activation": "17.4%"}
{"smiles": "Clc1ccc(Nc2ncnc3c2nnn3Cc2ccccc2)cc1", "activation": "6.12%"}
{"smiles": "COc1ccc(Cl)cc1NC(=O)CCS(=O)(=O)c1cc2c(cc1C)NC(=O)CO2", "activation": "7.53%"}
{"smiles": "C[C@@H]1CN([C@@H](C)CO)S(=O)(=O)c2ccc(C#Cc3cccc(F)c3)cc2O[C@H]1CN(C)S(=O)(=O)c1cn(C)cn1", "activation": "9.74%"}
{"smiles": "O=C(N/N=C/c1ccc(Cl)c(Cl)c1)c1ccc2nc[nH]c2c1", "activation": "13.9%"}
{"smiles": "CNC(=O)c1ccsc1NC(=O)c1ccc(S(=O)(=O)N2CCc3ccccc32)cc1", "activation": "6.5%"}
{"smiles": "O=C(O)c1ccc(NC(=O)c2cn(-c3ccccc3)nc2-c2ccc(Cl)cc2)cc1", "activation": "-1.05%"}
